We go through 30 compounds from PubChem BioAssay.

The source made the active and inactive calls. Unless noted, the rule behind the calls is not given here.

The term inhibition denotes the change of the read-out against control, counted positive when it falls.

Assay [1] can be described thus: Brca1-Bard1 BiLC signal decrease – luminescence, single concentration, counter-screen for Mdm2/MdmX interaction inhibitor project, confirmation (AID 504668). Particulars: Brca1/Bard1 bimolecular luciferase complementation counterscreen, at 8 µM, stronger effect = higher value. (The purpose of a counterscreen is to sort out artefacts and off-target activity.)
The target in assay [2] is PEG-3 (UniProt Q6IN02). Description: inhibition of PEG-3 promoter-driven reporter – cell-based, HeLa, luciferase, CREF/GAPDH counter-screen panel, dose response (AID 624167). Particulars: CREF/GAPDH counter-screens; HeLa PEG-Prom luciferase reporter, overnight, run 1, dose range 1, at 100 µM (top of the series) unless noted.
Sequence of PEG-3 (Q6IN02 whole entry, looked up): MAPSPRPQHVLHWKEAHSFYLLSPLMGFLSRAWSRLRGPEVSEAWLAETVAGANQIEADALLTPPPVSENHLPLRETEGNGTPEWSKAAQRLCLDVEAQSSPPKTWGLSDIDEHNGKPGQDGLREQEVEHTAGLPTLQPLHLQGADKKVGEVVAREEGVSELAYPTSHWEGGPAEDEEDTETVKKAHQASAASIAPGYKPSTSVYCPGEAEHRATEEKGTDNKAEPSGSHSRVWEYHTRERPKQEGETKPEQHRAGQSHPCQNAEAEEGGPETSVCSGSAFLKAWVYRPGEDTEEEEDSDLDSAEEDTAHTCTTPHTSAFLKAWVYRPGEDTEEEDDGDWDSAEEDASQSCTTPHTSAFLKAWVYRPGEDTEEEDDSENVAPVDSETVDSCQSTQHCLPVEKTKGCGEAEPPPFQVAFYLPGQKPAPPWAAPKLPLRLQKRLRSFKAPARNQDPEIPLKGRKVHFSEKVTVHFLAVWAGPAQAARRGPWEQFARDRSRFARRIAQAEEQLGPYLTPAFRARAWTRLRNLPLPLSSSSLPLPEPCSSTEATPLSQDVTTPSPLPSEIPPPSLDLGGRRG
Assay [3] deals with PEG-3 (UniProt Q6IN02). The assay is described as above. Particulars: CREF/GAPDH counter-screens; HeLa PEG-Prom luciferase reporter, overnight, run 2, dose range 1, at 100 µM (top of the series) unless noted.
Assay [4] concerns Rat fibroblasts (CREF). Described as above. Particulars: CREF/GAPDH counter-screens; run 1, dose range 1, at 100 µM (top of the series).
Assay [5] relates to Rat fibroblasts (CREF). Described as above. Particulars: CREF/GAPDH counter-screens; run 2, dose range 1, at 100 µM (top of the series).
The target in assay [6] is Tumor necrosis factor receptor superfamily member 10B (Homo sapiens) (UniProt O14763). Description: viability loss of caspase-8 NB7 cells with TRAIL – with/without TRAIL, luminescence panel, confirmation (AID 651596; in the data active = activity above about 50%). Particulars: NB7 neuroblastoma + caspase-8, TRAIL sensitization, NB7 Caspase-8, with TRAIL, mean of runs, at 10 µM, stronger effect = higher value.
Sequence of Tumor necrosis factor receptor superfamily member 10B (Homo sapiens) (O14763 whole entry, looked up): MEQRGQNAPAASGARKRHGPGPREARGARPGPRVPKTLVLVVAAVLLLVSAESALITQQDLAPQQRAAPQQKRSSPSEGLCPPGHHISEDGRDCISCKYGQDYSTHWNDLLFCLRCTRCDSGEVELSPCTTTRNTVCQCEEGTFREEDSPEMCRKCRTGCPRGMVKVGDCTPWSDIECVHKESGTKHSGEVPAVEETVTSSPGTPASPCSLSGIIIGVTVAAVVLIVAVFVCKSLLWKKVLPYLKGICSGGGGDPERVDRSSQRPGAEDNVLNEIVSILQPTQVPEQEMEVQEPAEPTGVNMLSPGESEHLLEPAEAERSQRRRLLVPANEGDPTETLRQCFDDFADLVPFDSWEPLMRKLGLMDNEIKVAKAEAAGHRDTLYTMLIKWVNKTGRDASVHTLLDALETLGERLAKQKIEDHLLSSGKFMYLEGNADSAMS
Experiment in assay [7]: as above
Particulars: NB7 neuroblastoma + caspase-8, without TRAIL, NB7 Caspase-8, without TRAIL, mean of runs, at 10 µM.

Assay [8] can be described thus: NFkB reporter suppression in cystic fibrosis bronchial cells – cell-based, uHTS hits, panel, cytotoxicity readout, dose response (AID 624344). Particulars: CF bronchial epithelial cells, PAF-induced NFkB reporter inhibition, with PAF, run 1; at 79 µM (top of the series) unless noted.
Experiment in assay [9]: as above
Particulars: CF bronchial epithelial cells, PAF-induced NFkB reporter inhibition, with PAF, run 2; at 79 µM (top of the series) unless noted.

For the compound `COc1ccc(C(=O)O/N=C(\N)c2ccccn2)cc1`, the inhibition is 24.2% (active) in assay [1]; 99.1% in the assay with PEG-3 [2]; 101% in the assay with PEG-3 [3]; 98.2% in the assay on Rat fibroblasts (CREF) [4]; 99.2% with Rat fibroblasts (CREF) [5].

For the compound `Cc1ccc2nc(-c3ccccc3)cn2c1`, the inhibition in [1] was 32.2% (active); with PEG-3 [2] it was 97.5%; in the assay with PEG-3 [3], 99%; in the assay on Rat fibroblasts (CREF) [4], 100%; in the assay on Rat fibroblasts (CREF) [5] it was 99.1%. Further, the activity in assay [6] is 94%; in assay [7] it was 93.9%.

For `Oc1ccc(CCNc2ncnc3ccc(Cl)cc23)cc1`, the inhibition in [1] is 28.6% (active); in assay [8] it was 113%; in assay [9], 106%.

With `COc1ccccc1C(=O)Nc1nc2ccccc2s1`, the inhibition in [1] is 31.7% (active); with PEG-3 [2], 101%; with PEG-3 [3], 98%; in the assay on Rat fibroblasts (CREF) [4], 100%; with Rat fibroblasts (CREF) [5], 99.5%.

As for `COC(=O)Cc1[nH]n(-c2nc3ccccc3s2)c(=O)c1C(C)=Nc1ccc(C)cc1`, the inhibition was 32.2% (active) in assay [1]; 80.3% in the assay with PEG-3 [2]; 83.8% in the assay with PEG-3 [3]; 78.5% in the assay on Rat fibroblasts (CREF) [4]; 80.2% with Rat fibroblasts (CREF) [5].

As for `Clc1cncc(Cl)c1N/N=C/c1ccncc1`, the values for the inhibition in [1], in assay [8] and in [9] were 27.6% (active), 105% and 118%, respectively.

As to `COc1ccc(C(=O)CN2C(=O)c3ccccc3S2(=O)=O)cc1`, the inhibition in assay [1] is 25.5% (active); in the assay with PEG-3 [2], 99.1%; with PEG-3 [3], 97.6%; in the assay on Rat fibroblasts (CREF) [4], 96.6%; with Rat fibroblasts (CREF) [5], 97.6%. The activity stood at 70.2% in assay [6] and 70.8% in [7].

In the case of `CC(C)(C)c1ccc(C(=O)O/N=C(\N)c2ccccn2)cc1`, the inhibition in assay [1] was 28% (active); with PEG-3 [2] it was 102%; with PEG-3 [3] it was 99%; in the assay on Rat fibroblasts (CREF) [4], 101%; in the assay on Rat fibroblasts (CREF) [5] it was 99.9%. For the same compound, the activity in assay [6] and in assay [7] was 99.8% in each case.

With `O=C(/C=C/Nc1ccccc1Br)c1ccccn1`, the inhibition in assay [1] is 24% (active); with PEG-3 [2], 96.6%; with PEG-3 [3], 99.5%; with Rat fibroblasts (CREF) [4] it was 97.6%; with Rat fibroblasts (CREF) [5] it was 98.9%.

Take `Cc1ccc(-c2nnc(SCC(=O)Nc3ccccc3F)o2)cc1`: the inhibition in assay [1] is 32.6% (active); in the assay with PEG-3 [2] it was 98.6%; with PEG-3 [3], 94.7%; in the assay on Rat fibroblasts (CREF) [4] it was 97.2%; in the assay on Rat fibroblasts (CREF) [5], 97.2%. The activity was 83% in [6] and 83.2% in assay [7].

`Cc1cc(C(=O)COC(=O)c2ccccc2O)c(C)n1CC1CCCO1` (stereo not given): the inhibition was 35.8% (active) in assay [1]; 99.1% in the assay with PEG-3 [2]; 101% with PEG-3 [3]; 99.6% in the assay with Rat fibroblasts (CREF) [4]; 99.2% in the assay with Rat fibroblasts (CREF) [5]. For the same compound, the results for the activity in assay [6] and in [7] were 91.2% and 88.9%, respectively.

`COC(=O)c1nn(-c2ccc3c(c2)CCN3C(C)=O)cc1O`: the inhibition is 31% (active) in [1]; 96.2% with PEG-3 [2]; 97.9% in the assay with PEG-3 [3]; 99.1% in the assay on Rat fibroblasts (CREF) [4]; 99.2% with Rat fibroblasts (CREF) [5]. The activity in [6] was found to be 86.6%; in assay [7], 85.3%.

Turning to `Cc1cnc(NC(=O)c2ccc3c(c2)OCCO3)s1`, the inhibition was 28.6% (active) in [1]; 98.1% in the assay with PEG-3 [2]; 97% with PEG-3 [3]; 100% with Rat fibroblasts (CREF) [4]; 99.6% in the assay on Rat fibroblasts (CREF) [5]. The activity in assay [6] was determined as 98.2%; in assay [7], 98.5%.

As for `CCCC(=O)NC(c1ccc(N(C)C)cc1)c1ccc2cccnc2c1O` (stereo not given), the inhibition is 29.9% (active) in [1]; 24.4% with PEG-3 [2]; 78.2% [run 2, dose range 1, at 50 µM] with PEG-3 [3]; 42.3% in the assay on Rat fibroblasts (CREF) [4]; 43.5% in the assay with Rat fibroblasts (CREF) [5].

Consider `COc1ccc(-c2cn[nH]c2-c2ccc(OC)cc2O)cc1`, for which the figures for the inhibition in assay [1], in assay [8] and in [9] were 32.5% (active), 103% and 112%, respectively.

For `O=C(CCSc1nc2ccccc2s1)N/N=C/c1c(O)ccc2ccccc12`, the inhibition is 31.6% (active) in assay [1]; 58.9% in the assay with PEG-3 [2]; 82.3% with PEG-3 [3]; 40.6% in the assay with Rat fibroblasts (CREF) [4]; 38% in the assay with Rat fibroblasts (CREF) [5].

With `Cc1nc2cc(-c3ccccc3)sc2c(=O)n1N`, the inhibition in assay [1] is 30% (active); with PEG-3 [2], 102%; in the assay with PEG-3 [3], 97.8%; in the assay with Rat fibroblasts (CREF) [4], 93.7%; with Rat fibroblasts (CREF) [5], 92%. For the same compound, the activity in assay [6] was 73.1%; in [7] it was 73.6%.

Take `Cc1cccc(Nc2ncnc3ccc(Br)cc23)c1`: the inhibition was 25.6% (active) in [1], 103% in assay [8] and 110% in assay [9].

Take `O=C(CCn1cnc(-c2ccccc2)c1-c1ccccc1)N/N=C/c1ccccc1O`: the inhibition in [1] is 25.7% (active); with PEG-3 [2] it was 100%; with PEG-3 [3] it was 101%; in the assay with Rat fibroblasts (CREF) [4] it was 86.7%; in the assay with Rat fibroblasts (CREF) [5], 94.1%.

Regarding `CN(C)CCCN(C(=O)c1ccc(C(=O)c2ccccc2)cc1)c1nc2cc3c(cc2s1)OCO3`, the inhibition in [1] is 31.7% (active); with PEG-3 [2], 99.4%; with PEG-3 [3], 102%. For the same compound, the activity came to 46.7% in assay [6] and 54.3% in assay [7].

In the case of `CCC(=O)NC(c1ccc(C)cc1)c1ccc2cccnc2c1O` (stereo not given), the inhibition in assay [1] was 23.7% (active); in the assay with PEG-3 [2], -12.7%; with PEG-3 [3], 50.5%; in the assay with Rat fibroblasts (CREF) [4] it was 16.7%; with Rat fibroblasts (CREF) [5] it was 31.4%.

For `O=C(N/N=C\c1c(O)ccc2ccccc12)c1ccc(Cn2cccn2)o1`, the inhibition in assay [1] was 24.8% (active); in the assay with PEG-3 [2], 84.9%; with PEG-3 [3] it was 75.1%; in the assay with Rat fibroblasts (CREF) [4], 51.2%; with Rat fibroblasts (CREF) [5], 41.5%.

For the compound `O=C(NCCc1ccccc1)c1ccc2c(c1)OCCO2`, the inhibition in assay [1] is 27.8% (active); with PEG-3 [2], 94.6%; with PEG-3 [3] it was 97.9%; in the assay on Rat fibroblasts (CREF) [4], 99%; in the assay on Rat fibroblasts (CREF) [5], 98.4%. For the same compound, the activity in assay [6] came to 89.7%; in [7], 90.2%.

As to `O=C(NC1=NCCS1)C1COc2ccccc2O1` (stereo not given), the inhibition in assay [1] was 34% (active); with PEG-3 [2], 96.4%; with PEG-3 [3], 97.6%; in the assay on Rat fibroblasts (CREF) [4] it was 86.9%; in the assay with Rat fibroblasts (CREF) [5], 87.4%.

With `COc1ccc2cc(C(N)=O)c(=Nc3ccc(C)cc3)oc2c1`, the inhibition in assay [1] was 35.2% (active); in [8], 87.6%; in [9], 75.7%.

For `Cc1cc(C)c2nc(NNC(=O)c3ccc(S(=O)(=O)N4CC(C)CC(C)C4)cc3)sc2c1` (stereo not given), the inhibition in assay [1] is 23.2% (active); with PEG-3 [2] it was 99.5%; in the assay with PEG-3 [3] it was 101%; with Rat fibroblasts (CREF) [4], 92.9%; in the assay with Rat fibroblasts (CREF) [5] it was 95.6%.

With `Cc1ccc2nc(C(F)(F)F)c(C#N)c(N)c2c1`, the inhibition in assay [1] was 25.7% (active); in assay [8], 114%; in assay [9] it was 106%.

Regarding `CN1CCN(c2ncnc3scc(-c4ccccc4Cl)c23)CC1`, the inhibition is 28.7% (active) in [1], 113% in assay [8] and 100% in [9].

In the case of `CCc1c(C)nc2ccc(Br)cc2c1SCCC#N`, the figures for the inhibition in assay [1], in assay [8] and in assay [9] were 23.1% (active), 105% and 113%, respectively.

Consider `O=C(/C=C/c1cccc([N+](=O)[O-])c1)n1cnc2ccccc21`, for which the inhibition in assay [1] is 24.6% (active); in [8], 102%; in assay [9], 111%.
